# From PubChem BioAssay (EPA / NIEHS)
# Several values for one entry are separate records, joined by “and”; a condition that tells them apart may be missing. Identical values can stand only once. The source holds several records for some structures; these can differ, active in one and inactive in another. Activity calls are given as the source filed them. How the source made its calls: active means hit-call score of the fitted dose curve at least 0.9, where 1 is the maximum; inactive means score below 0.9.
# Read-out: urokinase Plasminogen Activator (uPA), PLAU (gene 5328)
# Assay: BSK_BF4T_uPA: BioMAP Diversity Plus: BF4T Assay for urokinase Plasminogen Activator (uPA) Biomarker Activity (AID 2284275)
# Conditions: primary human bronchial epithelial cells with fibroblasts
# How it was run: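 uPA levels measured by ELISA at 24 hours in BF4T cultures (bronchial epithelial cells plus dermal fibroblasts) and compared with DMSO; cytotoxicity tracked in parallel cultures by sulforhodamine B staining.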
SMILES,outcome,AC50
O=C(O)C(F)(OC(F)(F)C(F)(OC(F)(F)C(F)(OC(F)(F)C(F)(F)C(F)(F)F)C(F)(F)F)C(F)(F)F)C(F)(F)F (stereo not drawn),inactive,
FC(F)(F)C(F)(F)C(F)(F)C(F)(F)C(F)(F)C(F)(F)CCS,inactive,
C=C(C)C(=O)OCC(F)(F)C(F)(F)C(F)(F)C(F)(F)C(F)(F)C(F)(F)C(F)(F)F,inactive,
FC(F)(F)C(F)(F)C(F)(F)C(F)(F)CCI,inactive,
O=C(O)C(F)(F)C(F)(F)C(F)(F)F,inactive,
N=C(N)C(F)(F)C(F)(F)C(F)(F)C(F)(F)C(F)(F)C(F)(F)C(F)(F)F,inactive,
O=C(O)C(F)(OC(F)(F)C(F)(OC(F)(F)C(F)(F)C(F)(F)F)C(F)(F)F)C(F)(F)F (stereo not drawn),inactive,
O=C(O)C(F)(F)C(F)(F)C(F)(F)C(F)(F)C(F)(F)C(F)(F)C(F)(F)C(F)(F)C(F)(F)C(F)(F)C(F)(F)C(F)(F)C(F)(F)F,inactive,
FC(F)(F)C(F)(F)C(F)(F)N(C(F)(F)C(F)(F)C(F)(F)F)C(F)(F)C(F)(F)C(F)(F)F,inactive,
O=C(O)C=C(C(F)(F)F)C(F)(F)F,inactive,
O=C(O)C(F)(F)C(F)(F)F,inactive,
FC(F)(I)C(F)(F)C(F)(F)C(F)(F)I,,49.9 µM (active) and 53.8 µM (active) and 46.2 µM (active)
OCC(F)(F)C(F)(F)C(F)(F)F,inactive,
FC(F)(F)C(F)(F)C(F)(F)C(F)(F)C(F)(F)C(F)(F)C(F)(F)Br,inactive,
OCC(F)(F)C(F)(F)C(F)(F)C(F)F,inactive,
OCCCC(F)(F)C(F)(F)C(F)(F)C(F)(F)C(F)(F)C(F)(F)C(F)(F)F,,47.8 µM (active) and 45.7 µM (active)
O=S(=O)(OCC(F)F)C(F)(F)F,inactive,
O=S(=O)(O)C(F)(F)C(F)(F)C(F)(F)C(F)(F)C(F)(F)C(F)(F)C(F)(F)F,inactive,
OCC(F)(F)C(F)(F)C(F)(F)C(F)(F)C(F)(F)C(F)(F)F,inactive,
C=CC(=O)OCC(F)(F)C(F)(F)C(F)(F)C(F)(F)COC(=O)C=C,inactive,30 µM (active)
O=C(O)C(F)(F)C(F)(F)C(F)(F)C(F)(F)C(F)(F)C(F)(F)C(F)(F)C(F)(F)C(F)(F)C(F)F,,41.3 µM (active) and 17.5 µM (active)
C=C(C)C(=O)OCC(F)(F)C(F)(F)C(F)(F)F,inactive,
FC(F)(F)C(F)(F)CNCC(F)(F)C(F)(F)F,inactive,
COC(=O)CCC(F)(F)C(F)(F)C(F)(F)C(F)(F)F,inactive,
CC(C)(C)C(=O)CC(=O)C(F)(F)C(F)(F)C(F)(F)F,inactive,
O=C(O)C(F)(F)C(F)(F)C(F)(F)C(F)(F)C(F)(F)C(F)(F)C(F)(F)C(F)(F)Cl,,45.3 µM (active) and 46.1 µM (active)
OCC(F)(F)C(F)(F)C(F)(F)C(F)(F)C(F)(F)C(F)F,inactive,
